Source: the supplement of paper PMC11732987, “Enantioselective OTUD7B fragment discovery through chemoproteomics screening and high-throughput optimisation” (Communications Chemistry, 2025)

Key:
Assay in all cases: log2 ratio of Biotin-Ahx-Ub-VS probe labelling (fragment/DMSO); higher = less target engagement (more negative = stronger competition), active = hit call of the paper (q ≤ 0.05, log2 ratio ≤ -1)
Settings in all cases: compound concentration: 200 uM; treatment time: 3 h
USP19 = biological target: T1, USP19 (UniProt O94966)
T1 sequence (whole entry): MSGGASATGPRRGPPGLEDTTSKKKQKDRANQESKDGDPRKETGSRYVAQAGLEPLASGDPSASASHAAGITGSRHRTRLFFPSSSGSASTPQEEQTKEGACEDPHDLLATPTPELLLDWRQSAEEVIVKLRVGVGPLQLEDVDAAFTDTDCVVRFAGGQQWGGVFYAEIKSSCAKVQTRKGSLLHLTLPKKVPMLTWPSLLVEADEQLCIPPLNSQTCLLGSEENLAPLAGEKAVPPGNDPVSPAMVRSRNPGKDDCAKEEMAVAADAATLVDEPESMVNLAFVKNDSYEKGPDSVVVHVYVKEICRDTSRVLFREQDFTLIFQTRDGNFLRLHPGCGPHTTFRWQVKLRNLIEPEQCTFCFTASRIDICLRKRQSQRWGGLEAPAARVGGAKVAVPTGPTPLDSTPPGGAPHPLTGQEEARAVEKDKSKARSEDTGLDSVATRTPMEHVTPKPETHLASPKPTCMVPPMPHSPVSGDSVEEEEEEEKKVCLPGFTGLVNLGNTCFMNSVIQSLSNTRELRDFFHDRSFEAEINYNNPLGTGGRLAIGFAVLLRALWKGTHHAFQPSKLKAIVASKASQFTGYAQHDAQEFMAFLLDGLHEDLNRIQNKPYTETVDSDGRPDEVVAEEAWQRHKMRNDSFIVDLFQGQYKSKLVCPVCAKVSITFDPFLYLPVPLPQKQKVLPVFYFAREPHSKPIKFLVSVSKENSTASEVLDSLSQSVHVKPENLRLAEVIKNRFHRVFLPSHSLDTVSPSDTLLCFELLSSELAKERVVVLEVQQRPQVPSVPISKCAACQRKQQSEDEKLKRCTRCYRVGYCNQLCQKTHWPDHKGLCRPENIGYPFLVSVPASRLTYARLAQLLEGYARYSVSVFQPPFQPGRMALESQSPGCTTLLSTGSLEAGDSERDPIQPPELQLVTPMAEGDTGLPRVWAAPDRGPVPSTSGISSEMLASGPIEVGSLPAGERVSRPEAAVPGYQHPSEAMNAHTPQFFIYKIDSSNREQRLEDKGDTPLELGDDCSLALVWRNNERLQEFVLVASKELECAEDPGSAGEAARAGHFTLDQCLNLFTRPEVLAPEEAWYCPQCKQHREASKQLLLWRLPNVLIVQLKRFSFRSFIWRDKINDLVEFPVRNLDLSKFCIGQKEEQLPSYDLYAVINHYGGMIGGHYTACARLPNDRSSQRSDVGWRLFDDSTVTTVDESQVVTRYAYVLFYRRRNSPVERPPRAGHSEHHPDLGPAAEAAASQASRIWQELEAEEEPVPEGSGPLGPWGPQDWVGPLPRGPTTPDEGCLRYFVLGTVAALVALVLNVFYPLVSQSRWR
Outline: (§1)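 Triplicate samples of HEK293T lysate, 495 µg each, received fragment at 200 µM or vehicle for 3 h, followed by Biotin-Ahx-Ub-VS (0.5 µM final) for 1 h. After NeutrAvidin enrichment of labelled DUBs and LysC/trypsin digestion, peptides were run by diaPASEF LC-MS/MS. The values are average log2 fragment/vehicle ratios from global-median-normalised Spectronaut label-free quantities, tested by unpaired t-test on proteins having ≥2 unique peptides.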

USP22 = biological target: T2, USP22 (UniProt Q9UPT9)
T2 sequence (whole entry): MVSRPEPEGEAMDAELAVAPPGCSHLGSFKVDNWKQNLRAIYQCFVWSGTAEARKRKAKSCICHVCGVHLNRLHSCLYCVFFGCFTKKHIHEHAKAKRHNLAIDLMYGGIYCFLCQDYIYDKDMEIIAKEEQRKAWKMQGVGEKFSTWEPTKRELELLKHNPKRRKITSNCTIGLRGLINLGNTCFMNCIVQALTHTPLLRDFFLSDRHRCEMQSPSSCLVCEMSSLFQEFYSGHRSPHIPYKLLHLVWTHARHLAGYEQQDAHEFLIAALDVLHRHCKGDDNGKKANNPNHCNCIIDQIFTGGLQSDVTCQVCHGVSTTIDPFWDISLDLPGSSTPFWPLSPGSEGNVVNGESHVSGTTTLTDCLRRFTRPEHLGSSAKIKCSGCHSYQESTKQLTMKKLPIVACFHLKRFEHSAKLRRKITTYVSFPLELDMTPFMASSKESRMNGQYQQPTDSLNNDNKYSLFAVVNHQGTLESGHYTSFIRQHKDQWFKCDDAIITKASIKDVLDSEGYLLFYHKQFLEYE
Outline: as §1

USP24 = USP24 (UniProt Q9UPU5)
USP24, sequence (Q9UPU5 whole entry): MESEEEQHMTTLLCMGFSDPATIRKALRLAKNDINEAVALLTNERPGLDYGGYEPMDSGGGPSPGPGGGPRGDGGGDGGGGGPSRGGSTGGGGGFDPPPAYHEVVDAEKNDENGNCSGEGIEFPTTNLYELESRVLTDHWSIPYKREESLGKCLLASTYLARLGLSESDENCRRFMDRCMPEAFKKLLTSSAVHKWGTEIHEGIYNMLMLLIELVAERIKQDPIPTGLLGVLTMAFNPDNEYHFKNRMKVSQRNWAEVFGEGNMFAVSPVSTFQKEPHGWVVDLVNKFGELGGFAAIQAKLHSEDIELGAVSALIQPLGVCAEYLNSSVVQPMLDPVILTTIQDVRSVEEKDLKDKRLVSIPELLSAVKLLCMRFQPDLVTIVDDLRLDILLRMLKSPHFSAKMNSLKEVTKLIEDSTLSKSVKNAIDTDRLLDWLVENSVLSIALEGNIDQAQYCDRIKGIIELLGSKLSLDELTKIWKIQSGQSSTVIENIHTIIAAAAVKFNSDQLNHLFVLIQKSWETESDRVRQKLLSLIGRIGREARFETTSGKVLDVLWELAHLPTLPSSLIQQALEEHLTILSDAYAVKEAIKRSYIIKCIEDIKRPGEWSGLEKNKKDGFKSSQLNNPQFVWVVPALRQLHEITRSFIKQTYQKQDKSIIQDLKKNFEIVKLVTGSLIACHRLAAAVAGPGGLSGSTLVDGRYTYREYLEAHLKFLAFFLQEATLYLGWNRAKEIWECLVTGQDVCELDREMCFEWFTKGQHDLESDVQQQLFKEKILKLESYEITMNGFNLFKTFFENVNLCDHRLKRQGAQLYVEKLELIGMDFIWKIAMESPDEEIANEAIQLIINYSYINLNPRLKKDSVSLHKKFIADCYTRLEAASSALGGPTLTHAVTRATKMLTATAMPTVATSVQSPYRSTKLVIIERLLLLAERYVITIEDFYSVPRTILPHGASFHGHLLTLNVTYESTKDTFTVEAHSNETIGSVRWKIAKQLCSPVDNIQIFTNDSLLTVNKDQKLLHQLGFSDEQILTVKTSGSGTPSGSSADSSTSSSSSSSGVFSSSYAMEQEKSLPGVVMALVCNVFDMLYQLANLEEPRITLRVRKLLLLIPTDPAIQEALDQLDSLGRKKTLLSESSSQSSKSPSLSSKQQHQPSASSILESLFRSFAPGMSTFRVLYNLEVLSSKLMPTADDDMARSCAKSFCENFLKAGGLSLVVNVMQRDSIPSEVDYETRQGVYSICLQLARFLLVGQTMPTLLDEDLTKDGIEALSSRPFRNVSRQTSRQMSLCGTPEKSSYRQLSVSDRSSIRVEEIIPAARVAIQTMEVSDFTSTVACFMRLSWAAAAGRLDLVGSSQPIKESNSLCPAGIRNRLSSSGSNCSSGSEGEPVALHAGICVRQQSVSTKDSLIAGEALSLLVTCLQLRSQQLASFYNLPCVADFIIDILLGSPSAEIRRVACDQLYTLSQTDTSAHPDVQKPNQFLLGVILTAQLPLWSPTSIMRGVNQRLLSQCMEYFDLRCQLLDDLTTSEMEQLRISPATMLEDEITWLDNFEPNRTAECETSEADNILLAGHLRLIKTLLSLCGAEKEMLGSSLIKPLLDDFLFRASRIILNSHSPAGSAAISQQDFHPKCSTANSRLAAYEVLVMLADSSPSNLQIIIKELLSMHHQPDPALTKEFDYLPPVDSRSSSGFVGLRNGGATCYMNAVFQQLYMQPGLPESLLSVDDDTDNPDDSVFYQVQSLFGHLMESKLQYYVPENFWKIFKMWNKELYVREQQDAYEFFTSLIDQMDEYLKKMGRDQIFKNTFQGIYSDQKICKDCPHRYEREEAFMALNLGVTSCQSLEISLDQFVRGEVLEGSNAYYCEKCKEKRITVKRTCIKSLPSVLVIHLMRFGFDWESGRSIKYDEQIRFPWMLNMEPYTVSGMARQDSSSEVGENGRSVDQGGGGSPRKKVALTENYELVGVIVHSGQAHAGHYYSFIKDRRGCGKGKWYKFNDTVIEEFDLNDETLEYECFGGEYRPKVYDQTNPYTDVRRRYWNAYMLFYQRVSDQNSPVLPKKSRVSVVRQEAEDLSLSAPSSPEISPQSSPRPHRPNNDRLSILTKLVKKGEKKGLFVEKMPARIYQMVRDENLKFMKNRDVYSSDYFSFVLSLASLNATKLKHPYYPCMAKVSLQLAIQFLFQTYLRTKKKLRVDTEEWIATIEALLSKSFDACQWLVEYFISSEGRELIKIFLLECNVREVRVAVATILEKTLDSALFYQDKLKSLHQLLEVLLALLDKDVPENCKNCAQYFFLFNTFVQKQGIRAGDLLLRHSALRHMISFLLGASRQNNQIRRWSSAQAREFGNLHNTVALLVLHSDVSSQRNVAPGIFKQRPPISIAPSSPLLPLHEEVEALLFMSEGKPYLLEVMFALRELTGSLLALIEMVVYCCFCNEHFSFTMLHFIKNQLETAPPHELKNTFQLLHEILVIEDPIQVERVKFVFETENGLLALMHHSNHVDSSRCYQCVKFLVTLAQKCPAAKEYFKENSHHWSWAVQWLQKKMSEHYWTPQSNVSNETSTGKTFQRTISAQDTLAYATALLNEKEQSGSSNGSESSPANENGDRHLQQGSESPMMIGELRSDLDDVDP
Outline: as §1

USP25 = biological target: T3, USP25 (UniProt Q9UHP3)
T3 sequence (whole entry): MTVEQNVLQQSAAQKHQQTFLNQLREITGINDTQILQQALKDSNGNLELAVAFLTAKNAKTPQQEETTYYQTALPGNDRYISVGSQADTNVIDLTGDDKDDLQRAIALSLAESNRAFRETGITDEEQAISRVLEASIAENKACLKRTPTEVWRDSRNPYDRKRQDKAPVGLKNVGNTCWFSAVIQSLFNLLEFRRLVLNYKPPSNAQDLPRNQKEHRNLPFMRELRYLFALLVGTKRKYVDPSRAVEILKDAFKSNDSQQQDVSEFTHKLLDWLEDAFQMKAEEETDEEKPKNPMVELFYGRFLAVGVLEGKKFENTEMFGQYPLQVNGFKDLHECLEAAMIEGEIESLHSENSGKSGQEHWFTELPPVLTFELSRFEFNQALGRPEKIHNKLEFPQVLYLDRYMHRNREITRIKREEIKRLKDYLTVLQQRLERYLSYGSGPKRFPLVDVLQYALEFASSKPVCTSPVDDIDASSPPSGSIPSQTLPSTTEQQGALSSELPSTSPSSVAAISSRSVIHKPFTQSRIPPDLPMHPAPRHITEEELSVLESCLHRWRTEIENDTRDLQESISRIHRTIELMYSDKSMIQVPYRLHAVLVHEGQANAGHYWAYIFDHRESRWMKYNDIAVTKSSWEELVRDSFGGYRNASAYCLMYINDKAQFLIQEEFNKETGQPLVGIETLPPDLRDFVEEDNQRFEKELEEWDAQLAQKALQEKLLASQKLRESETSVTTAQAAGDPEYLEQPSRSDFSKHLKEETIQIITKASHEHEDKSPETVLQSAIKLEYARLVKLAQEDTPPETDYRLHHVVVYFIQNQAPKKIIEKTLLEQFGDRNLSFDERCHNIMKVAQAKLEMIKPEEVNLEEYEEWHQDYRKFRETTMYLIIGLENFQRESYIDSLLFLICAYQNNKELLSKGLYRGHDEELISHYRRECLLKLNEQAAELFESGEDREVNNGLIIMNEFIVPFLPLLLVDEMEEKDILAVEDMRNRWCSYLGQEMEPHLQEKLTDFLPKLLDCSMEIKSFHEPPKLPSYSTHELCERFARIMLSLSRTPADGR
Outline: as §1

USP28 = biological target: T4, USP28 (UniProt Q96RU2)
T4 sequence (whole entry): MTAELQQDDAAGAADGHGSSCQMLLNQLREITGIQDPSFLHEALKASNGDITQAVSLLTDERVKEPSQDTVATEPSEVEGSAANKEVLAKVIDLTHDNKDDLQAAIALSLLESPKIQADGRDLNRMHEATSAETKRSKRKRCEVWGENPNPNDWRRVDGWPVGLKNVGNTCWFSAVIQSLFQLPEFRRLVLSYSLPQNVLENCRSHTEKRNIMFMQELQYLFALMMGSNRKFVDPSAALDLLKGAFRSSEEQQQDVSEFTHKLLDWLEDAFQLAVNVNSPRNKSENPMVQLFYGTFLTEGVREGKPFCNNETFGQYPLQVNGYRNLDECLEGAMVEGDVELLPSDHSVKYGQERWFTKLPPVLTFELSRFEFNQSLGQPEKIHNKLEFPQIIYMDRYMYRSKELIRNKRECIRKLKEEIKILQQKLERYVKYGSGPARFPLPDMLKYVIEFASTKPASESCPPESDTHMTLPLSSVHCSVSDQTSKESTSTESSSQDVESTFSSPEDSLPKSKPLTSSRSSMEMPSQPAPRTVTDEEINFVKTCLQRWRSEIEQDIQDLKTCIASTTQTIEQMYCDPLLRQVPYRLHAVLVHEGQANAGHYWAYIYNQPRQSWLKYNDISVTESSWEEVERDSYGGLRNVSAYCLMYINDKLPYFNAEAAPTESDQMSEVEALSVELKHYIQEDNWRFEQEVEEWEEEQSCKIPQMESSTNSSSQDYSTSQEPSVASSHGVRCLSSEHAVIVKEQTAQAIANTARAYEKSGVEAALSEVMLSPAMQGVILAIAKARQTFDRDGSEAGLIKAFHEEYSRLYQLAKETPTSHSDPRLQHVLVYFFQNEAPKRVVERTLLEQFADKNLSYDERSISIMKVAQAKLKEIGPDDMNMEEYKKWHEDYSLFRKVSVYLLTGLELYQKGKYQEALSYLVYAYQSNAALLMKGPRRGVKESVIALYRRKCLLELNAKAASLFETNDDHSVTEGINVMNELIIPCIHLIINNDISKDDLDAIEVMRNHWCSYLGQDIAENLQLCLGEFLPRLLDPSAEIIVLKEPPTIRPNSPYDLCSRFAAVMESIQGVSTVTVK
Outline: as §1

Measured: log2 ratio of Biotin-Ahx-Ub-VS probe labelling

Cc1nc(CC2CCN(C(=O)CCl)CC2)no1
inactive: USP19 -0.747 | USP22 -0.386 | USP24 -0.783 | USP25 -0.763 | USP28 -0.873
